The list is not random: actives were taken first. Their share in the collection is about 12%.
PLK1 PBD inh = qHTS for Inhibitors of PLK1-PDB (polo-like kinase 1 - polo-box domain): Primary Screen | Serine/threonine-protein kinase PLK1 (Homo sapiens), P53350 | Plk1 PBD binding of FITC phosphopeptide, fluorescence polarization | Potency, µM, inactives show max response, negative = inhibition, usual class: inhibitors | actives 2.8% (n = 360,000); further: series mostly up to about 57 µM; on the % scale 0 is the no-effect control and ±100 the full control effect; nearly all actives have a fitted effect of over 65% in size
G9a inh = qHTS Assay for Inhibitors of Histone Lysine Methyltransferase G9a. actives 8.8% (n = 350,000). G9a H3K9 monomethylation, AlphaScreen, 2 h. Histone-lysine N-methyltransferase EHMT2 (Homo sapiens), Q96KQ7. Potency, µM (doses to about 102 µM), inactives show at the top dose activity, negative = inhibition, most hits filed as inhibitors; further: on the % scale 0 is the no-effect control and ±100 the full control effect; nearly all actives have a fitted effect of over 75% in size
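Methyltransferase reactions run at room temperature for 2 h (20 nM enzyme, 500 nM biotin-H3K9 peptide, 20 uM SAM) after a 15 min compound preincubation; product detected by AlphaScreen beads and anti-H3K9me1 antibody.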
JMJD2A Tudor = qHTS Assay for Inhibitors of JMJD2A-Tudor Domain. Potency, µM (doses to about 114 µM), for the others: top-dose activity change, negative = inhibition, actives largely listed as inhibitors. actives 4.4% (n = 390,000). Lysine-specific demethylase 4A (Homo sapiens), O75164. AlphaScreen JMJD2A-Tudor / H3K4me3 peptide binding; further: on the % scale 0 is the no-effect control and ±100 the full control effect; nearly all actives have a fitted effect of over 50% in size
Target sequence (O75164 whole entry, looked up, the tested form may be a part): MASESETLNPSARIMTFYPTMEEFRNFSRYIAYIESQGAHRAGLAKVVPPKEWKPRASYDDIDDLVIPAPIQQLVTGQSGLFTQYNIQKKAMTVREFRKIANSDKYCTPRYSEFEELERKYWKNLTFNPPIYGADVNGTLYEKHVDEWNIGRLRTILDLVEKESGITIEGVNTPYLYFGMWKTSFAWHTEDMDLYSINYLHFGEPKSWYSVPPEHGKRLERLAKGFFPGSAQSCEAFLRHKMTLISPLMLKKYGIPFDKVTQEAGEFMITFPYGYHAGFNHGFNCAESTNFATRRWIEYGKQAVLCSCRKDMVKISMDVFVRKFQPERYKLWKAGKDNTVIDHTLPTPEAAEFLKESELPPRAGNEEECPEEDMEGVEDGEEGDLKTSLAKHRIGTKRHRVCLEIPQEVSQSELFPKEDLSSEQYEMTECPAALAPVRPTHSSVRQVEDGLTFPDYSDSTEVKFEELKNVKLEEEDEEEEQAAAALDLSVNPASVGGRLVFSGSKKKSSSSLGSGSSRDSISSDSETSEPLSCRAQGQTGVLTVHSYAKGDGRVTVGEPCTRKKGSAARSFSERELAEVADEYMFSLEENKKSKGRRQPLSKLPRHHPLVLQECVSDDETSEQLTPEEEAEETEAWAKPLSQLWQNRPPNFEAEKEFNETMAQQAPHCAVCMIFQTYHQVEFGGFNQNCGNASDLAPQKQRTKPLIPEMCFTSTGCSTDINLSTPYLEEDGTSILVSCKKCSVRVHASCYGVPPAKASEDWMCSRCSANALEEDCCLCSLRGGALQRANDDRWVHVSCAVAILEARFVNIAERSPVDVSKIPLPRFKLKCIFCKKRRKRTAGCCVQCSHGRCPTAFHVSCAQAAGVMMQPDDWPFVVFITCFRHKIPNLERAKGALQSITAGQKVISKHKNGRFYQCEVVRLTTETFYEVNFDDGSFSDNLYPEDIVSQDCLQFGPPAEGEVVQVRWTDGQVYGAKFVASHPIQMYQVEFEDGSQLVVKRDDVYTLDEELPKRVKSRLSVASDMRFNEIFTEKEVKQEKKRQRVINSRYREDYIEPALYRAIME
HP1b chromo inh = HTS for Inhibitors of HP1-beta Chromodomain Interactions with Methylated Histone Tails | Chromobox protein homolog 1 (Homo sapiens), P83916 | AlphaScreen HP1-beta / biotin-H3K9me3 peptide binding | Potency, µM (titrated, usually from 114 µM), for the others: at the highest dose activity change, negative = inhibition, hits mostly inhibitors | actives 0.56% (n = 390,000); further: nearly all actives have a fitted effect of over 70% in size
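Compound inhibition of the preformed complex between 50 nM HP1-beta and 50 nM biotinylated H3K9me3 peptide was read by AlphaScreen. Buffer was PBS pH 7.4 with 0.01% Tween-20. Incubations ran 30 min at room temperature, with 10 ug/mL donor/acceptor beads.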
Sfp inh = qHTS Assay for Inhibitors of Bacillus subtilis Sfp phosphopantetheinyl transferase (PPTase); Biochemical Sfp PPTase activity, qHTS; Potency, µM, for the others: largest response in the series, negative = inhibition, usual class: inhibitors; actives 3.5% (n = 310,000); AID 1490, 2009;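 further: the enzyme is Sfp with the accession as filed and its product quenches rhodamine fluorescence; 0% = enzyme reaction without inhibitor and -100% = no enzyme wells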
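Reaction rates are the 30-min fluorescence difference (ex 525, em 598 nm) in wells containing 15 nM Sfp, 5 uM rhodamine-CoA and 12.5 uM BHQ-2-YbbR at pH 7.6 with 10 mM MgCl2.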
BAZ2B inh = qHTS Assay for Inhibitors of BAZ2B | AID 504333, 2011 | actives 4.4% (n = 360,000) | Potency, µM (titrated, usually from 114 µM), for the others: top-dose activity change, negative = inhibition, most hits filed as inhibitors | Bromodomain adjacent to zinc finger domain protein 2B (Homo sapiens), Q9UIF8 | AlphaScreen BAZ2B-H3K14Ac peptide displacement; further: on the % scale 0 is the no-effect control and ±100 the full control effect; nearly all actives have a fitted effect of over 60% in size
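Protein-peptide AlphaScreen: BAZ2B 50 nM, b-H3K14Ac 50 nM, 1x PBS pH 7.4 + 0.01% Tween-20. Preincubation 30 min RT; cpd 30 min RT (top 110 uM); beads 20 min RT, light-protected.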
Starred values were filed as active, the others as inactive; ? = inconclusive; . = not tested or not shown; ! = not confirmed by another sample; [ ] = another dose, or the depositor's remark. The call rests on the fitted dose curve; in most records, active means well fitted curve in the direction sought with a large enough effect; inconclusive means small, poorly fitted or top-dose-only effect, or another doubt; inactive means no such curve, though single readings can be large; an effect the other way counts as inactive or inconclusive. Potency means the concentration at half of the fitted maximal effect.

SMILES | PLK1 PBD inh | G9a inh | JMJD2A Tudor | HP1b chromo inh | Sfp inh | BAZ2B inh
CC1=C(C(=O)N2CCOCC2)CC(CC(=O)NCCCCc2ccccc2)C(=O)N1Cc1ccc(F)cc1 (centres undefined) | -0.8% | . | . | . | . | .
O=C(O)COc1ccc(/C=N/n2c(COc3ccccc3)nc3ccccc3c2=O)cc1 | -8.7% | ? | -12.8% | 23.2% | 25.9% | 7.5%
Cc1c(CC(=O)O)c(=O)oc2c(C)c(OCc3ccccc3)ccc12 | -5.2% | 2.6% | -7.0% | 37.3% | 11.5% | 4.2%
CC(=O)Nc1ccc(S(=O)(=O)Nc2nnc(Cc3ccc(Cl)cc3)s2)cc1 | 26.7µM* | 22.4µM* | 1.1% | 0.2% | ? | -23.8%
CN(C)CCOC(C)(c1ccccc1)c1ccccn1 (centres undefined) | -17.9% | 10µM*! | -7.2% | 8.5% | 7.1% | 0.4%
Nc1ccc(C(=O)O)c(O)c1 (tested in a mixture with another compound) | . | . | . | . | 2.4% | .
O=C(O)C1OC(Oc2c(-c3ccc(O)c(O)c3)oc3cc(O)cc(O)c3c2=O)C(O)C(O)C1O (centres undefined) | -12.0% | 31.6µM* | 31.6µM* | ? | -9.7% | 35.5µM*
COc1ccc(CCNC(=O)CCC(=O)Nc2ccc3nc(N4CCN(C)CC4)cc(C)c3c2)cc1OC | -15.9% | -2.1%[59 µM] | 79.4µM* | -21.3%[57 µM] | 13.1% | -19.6%
CCN(CC)CCSc1nc2ccccc2n1Cc1ccccc1 | -3.2% | ? | -11.3% | 52.4% | -10.6% | -37.9%
COc1ccc(NC(=O)C(OC(=O)CNC(=O)c2ccccc2)c2ccccc2)cc1Cl (centres undefined) | . | . | -23.3% | . | . | .
Cc1ccc(/C=c2\sc3nc(-c4ccco4)nn3c2=O)o1 | 9.47µM* | 17.8µM* | -15.8%[11.4 µM] | 22.4µM* | 25.1µM* | 50.1µM*
NC(=S)N/N=C/c1c[nH]c2ccc(OCc3ccccc3)cc12 | ? | 39.8µM* | ? | -18.9% | 31.6µM* | 35.5µM*
O=C(O)CN1C(=O)/C(=C\c2ccc(OC(=O)c3ccco3)cc2)SC1=S | 6.1% | 8.91µM* | ? | -30.7% | 44.7µM* | -22.3%
CC(=O)N/N=C/c1c(C)[nH]n(-c2ccccc2)c1=O | -17.2% | -2.8% | 50.1µM* | 24.3% | 14.8% | 79.4µM*
Cc1cc(NC(=O)CSc2nnc3c(C)cc4cc(C)c(C)cc4n23)no1 | -0.8% | 14.1% | -13.5% | 33.0% | 4.0% | 2.3%
c1cc(C(c2nnnn2C2CCCC2)N2CCOCC2)ccn1 (centres undefined) | -6.1% | -39.8%[12.7 µM] | -10.5% | 29.8% | -21.4% | 9.8%
CCOc1cccc(CNCCO)c1OCc1ccc(Cl)cc1Cl | -3.5% | 11.7%[59 µM] | -11.1% | 16.0% | ? | 5.6%
COc1ccccc1NS(=O)(=O)c1cccc(C(=O)N/N=C/c2ccc3c(c2)OCCO3)c1 | -1.9% | 4.4%[59 µM] | -3.5%[57.1 µM] | 30.1% | 8.5% | -1.1%
O=C1C(=O)N(c2nccs2)C(c2ccccc2F)/C1=C(\O)c1ccc2c(c1)OCCO2 (centres undefined) | -18.5% | -11.0%[0.0925 µM] | ? | 0.0% | -3.5% | 50.1µM*
Oc1c(Br)cc(Cl)cc1C=Nc1ccccc1Br | ? | 3.98µM* | -20.5% | -6.2% | -24.7% | -35.8%
CC(=O)/C=C(\C)Nc1ccccc1O | 1.9% | 11.5% | 2.7% | 8.0% | ? | -12.8%
Cc1ccc(NC(=O)CSC2=C(C#N)C(c3ccco3)C3=C(CCCC3=O)N2)cc1 (centres undefined) | -12.9% | 16.0%[12.7 µM] | ? | 25.4% | 10µM* | ?
CCOc1cccc(C(=O)NC(=S)Nc2ccc3c(c2)OCCO3)c1 | -14.5% | 39.8µM* | ? | ? | 0.8% | ?
O=C1C(SCCO)=C(SCCO)C(=O)c2ccccc21 | 2.12µM* | 1.26µM*! | 8.91µM* | ? | 0.282µM*! | ?
Cc1cc(C)c(C)c(OCCn2ccnc2)c1 | -16.9% | ? | -24.8% | 41.5% | -6.7% | -38.8%
COc1ccccc1CNC(=O)c1ccc(S(=O)(=O)N2CCCC2)cc1 | -2.2% | -37.2% | -11.7% | 9.9% | 3.8% | 1.4%

Source: PubChem (National Center for Advancing Translational Sciences (NCATS))
